From PubChem BioAssay AID1259417 (TB Discovery Research, Infectious Disease Research Institute, 2018)
Out of some 1,100 compounds screened, about 760 (69%) were called active. No rule for the calls is given here. The set was probably picked from earlier hits. This is one part of the list.

Assay: M. tuberculosis growth inhibition, HTS (AID 1259417);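 also: bacteria grown with compound for 5 days at 37 °C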
Conditions: stronger effect = higher value, concentration not given here
[1] = M. tuberculosis DsRed fluorescence growth inhibition
[2] = M. tuberculosis growth inhibition

SMILES | inhibition [1] | inhibition [2] [%]
CCOC(=O)c1cc(-c2ccccc2)sc1NC(=S)NC1CCN(Cc2ccccc2)CC1 | 18.5% (inactive) | 1.16
O=C(CC12CC3CC(CC(C3)C1)C2)Nc1ccc(Br)cc1 | 50.7% (active) | 17.6
COC(=O)COc1ccc(C=C(C#N)c2nc3ccccc3[nH]2)cc1 | 59.4% (active) | 79.9
O=C(Oc1c(Cl)cc(Cl)c2cccnc12)c1cc(S(=O)(=O)N2CCCCC2)ccc1Cl | 98.6% (active) | 99.4
O=C(Nc1nnc(-c2ccc(Cl)cc2)o1)C1CCCCC1 | 0.632% (inactive) | 5.51
O=C(Nc1ccc2c(c1)CCC2)c1ccc(Br)s1 | 25.5% (inactive) | 10.7
O=C1C(Cl)=C(Nc2ccccc2O)C(=O)N1c1ccc(Cl)c(Cl)c1 | 95.4% (active) | 94.6
O=C(CSc1ccc(Br)cc1)Nc1ccccc1F | 1.79% (active) | 46.4
Cc1ccc2sc(NNC(=O)C3COc4ccccc4O3)nc2c1C (centres undefined) | -2.21% (inactive) | -8.62
COC(=O)CN1C(c2cccc(Cl)c2)=Nc2ccc(Cl)cc2C1c1ccccc1 (centres undefined) | 10.1% (active) | 40.7
COC(=O)CSc1nnc(-c2ccc(OC)c(OC)c2)o1 | 79.2% (active) | 92.4
O=C(COc1ccc(Cl)cc1)Nc1ccc(N2CCN(C(=O)c3ccco3)CC2)c(Cl)c1 | 0.893% (inactive) | -16.5
Cc1ccc(C(=O)Nc2sc3c(c2C(N)=O)CCC(C(C)(C)C)C3)c(C)c1 (centres undefined) | -2.03% (inactive) | -11.7
Cc1ccc(Nc2ccc(-n3ccnc3)nn2)cc1Cl | 42% (active) | 27.3
COC(=O)c1ccc(NC(=O)CSc2nnc(Cc3ccc(OC)cc3)o2)cc1 | 18.7% (active) | 53.1
O=C(Nc1ccc(C(F)(F)F)cc1)Nc1cccc(Cl)c1 | 99.7% (active) | 100
c1ccc(CC2CCN(c3nc4ccccc4n4cnnc34)CC2)cc1 | 57.6% (active) | 39.3
Nc1nnc(Sc2ncccc2[N+](=O)[O-])s1 | 98.8% (active) | 98.6
Cc1cc(Nc2ccccc2)n(-c2nc3ccccc3[nH]2)n1 | 86.8% (active) | 93.2

SMILES | inhibition [1] | inhibition [2] [%]
Nc1ccccc1NCCOc1ccccc1 | 98.3% (active) | 98.7
CCOC(=O)COc1ccc2c(=O)cc(-c3ccccc3)oc2c1 | 89.6% (active) | 95.3
COc1c2ccoc2nc2c(OC)cccc12 | 98.6% (active) | 99.6
C=CCn1c(O)c(C2=c3ccccc3=NC2=O)sc1=N | -9.61% (inactive) | 14.7
CCN(CC)c1ccc(NC(=S)NCCc2ccc(OC)c(OC)c2)cc1 | 91.5% (active) | 100
CO[C@H]1C=CO[C@@]2(C)Oc3c(C)c(O)c4c(O)c(c5c(c4c3C2=O)=NC2(CCN(CC(C)C)CC2)N=5)NC(=O)C(C)=CC=C[C@H](C)[C@H](O)[C@@H](C)[C@@H](O)[C@@H](C)[C@H](OC(C)=O)[C@@H]1C | 100% (active) | 101
O=C(Nc1nnc(-c2ccc3c(c2)CCCC3)o1)c1ccc(Cl)cc1Cl | -1.63% (inactive) | -9.7
CCC(=O)Nc1nnc(-c2ccc(C)cc2C)o1 | 0.727% (inactive) | 13.4
CCOC(=O)C=CC(=O)Nc1sc2c(c1C(=O)OC)CCC2 | 10.6% (active) | 29.7
CCc1cc(I)ccc1NC(=O)c1ccc([N+](=O)[O-])o1 | 98% (active) | 98.3
COc1cccc(C(=O)Nc2nnc(-c3ccc(Cl)cc3)o2)c1 | 35.6% (active) | 70.5
CSc1ccc2nc(Nc3nc4ccc(NC(C)=O)cc4s3)sc2c1 | 2.19% (inactive) | 1.87
COc1ccc2c(c1)CCC1Sc3ccccc3N=C21 (centres undefined) | 1.21% (inactive) | 17
CCn1c(Sc2ncnc3ccccc23)nc2ccccc21 | 33.7% (active) | 57.9
CCOC(=O)COc1ccc2c(=O)c(-c3ccccc3F)coc2c1C | 77.2% (active) | 94.8
COc1cccc(-n2nnnc2S(C)(=O)=O)c1 | 99.7% (active) | 100
O=C(Nc1nnc(-c2cccs2)o1)c1cccc(C(F)(F)F)c1 | 1.3% (inactive) | 6.76
Cn1c(NC(=O)c2ccccc2)nc2ccccc21 | 98.3% (active) | 99.7
